# Calls of active or inactive are those of the source. Unless noted, how the calls were made is not given here.
# Columns and labels:
# [1] = system: XIP peptide (Xip251-270) binding; experiment: small-molecule binders of XIP peptide, primary screen, biochemical, small-molecule microarray, fluorescence 635/667 nm, 0.1 µg/mL protein (AID 1182); conditions: fluorescent protein binding, 635 nm, higher = more signal, called active from +8 up or from −8 down
# [2] = system: XIP peptide (Xip251-270); experiment: small-molecule binders of XIP peptide, primary screen, biochemical, small-molecule microarray, fluorescence 635/667 nm, 0.5 µg/mL protein (AID 1183); conditions: small-molecule microarray binding, fluorescence 635 nm; higher = more signal
# [3] = Plasmodium falciparum growth inhibition, primary screen, strain 3D7, DAPI fluorescence, 100 nL (AID 1184);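 further: parasites grown inside human red blood cells in medium with human serum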; conditions: P. falciparum 3D7 growth, 3 d, higher = more signal
# [4] = biological target: Homeobox protein Hox-A13 (Mus musculus) (UniProt Q62424); experiment: inhibitors of HoxA13-DNA binding, primary screen, biochemical, fluorescence polarization, labeled oligonucleotide (AID 1185); conditions: 15 min, higher = more signal, called active from +8 up or from −8 down
# Sequence of Homeobox protein Hox-A13 (Mus musculus) (Q62424 whole entry, looked up): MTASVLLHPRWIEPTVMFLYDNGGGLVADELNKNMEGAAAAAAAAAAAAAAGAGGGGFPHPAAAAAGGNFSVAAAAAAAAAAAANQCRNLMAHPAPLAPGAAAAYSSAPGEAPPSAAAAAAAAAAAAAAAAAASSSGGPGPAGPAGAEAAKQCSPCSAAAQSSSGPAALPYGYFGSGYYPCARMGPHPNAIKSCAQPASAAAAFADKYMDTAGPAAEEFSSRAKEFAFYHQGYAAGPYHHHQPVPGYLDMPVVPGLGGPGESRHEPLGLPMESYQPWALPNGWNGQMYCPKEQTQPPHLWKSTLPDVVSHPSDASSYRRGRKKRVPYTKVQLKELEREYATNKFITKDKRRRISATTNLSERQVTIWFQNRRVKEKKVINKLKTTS
# [5] = inhibitors of hydroxyurea-induced Chk1 phosphorylation, primary screen, imaging, HeLa, phospho-Chk1 antibody, percent positive cells (AID 1186); conditions: hydroxyurea-induced phospho-Chk1 immunofluorescence imaging, higher = more signal
# [6] = inhibitors of hydroxyurea-induced Chk1 phosphorylation, primary screen, imaging, HeLa, phospho-Chk1 nuclear intensity (AID 1187); conditions: hydroxyurea-induced phospho-Chk1 immunofluorescence imaging, higher = more signal
Structure (SMILES),composite z-score [1],composite z-score [2],z-score [3],z-score [4],z-score [5],z-score [6]
CN(C)c1ccc(C(O)C2C=CC3C(=O)NC(=O)C3N2Nc2ccccn2)cc1 (stereo not drawn),-0.181 (inactive),-0.0515,0.597,-2.26 (inactive),0.431 (inactive),0.493 (inactive)
CCOC(=O)C[C@H]1[C@H](OC(=O)c2ccc(C(=O)c3ccccc3)cc2)[C@@H](NC(=O)C2CCCCC2)c2cc(OCCCO)ccc2N1C(=O)c1ccc2ccccc2n1,-0.482 (inactive),0.368,-1.69,-0.814 (inactive),-0.739 (inactive),-0.573 (inactive)
CCOC(=O)[C@@H]1CCCCN1C(=O)C(=O)OC,0.636 (inactive),0.271,1.99,0.731 (inactive),0.284 (inactive),-0.0933 (inactive)
COC(=O)[C@@]1(Cc2ccc(OC)cc2)[C@H]2c3cc(C(=O)N4CCCC4)n(CCc4c[nH]c5ccc(O)cc45)c3C[C@H]2CN1C(=O)c1ccccc1,0.903 (inactive),0.864,-1.44,-4.21 (inactive),0.336 (inactive),0.258 (inactive)
COCCOC(=O)N1C(=O)[C@@]2(c3cc(C#CC4=CCCCC4)ccc31)[C@H](C(=O)Nc1nc3ccccc3s1)[C@H]1C(=O)O[C@H](c3ccccc3)[C@H](c3ccccc3)N1[C@@H]2c1ccc(O)cc1,-0.0082 (inactive),0.751,-0.259,-0.148 (inactive),-0.0232 (inactive),-0.0288 (inactive)
O=C(O)[C@@H]1C[C@@H]2C(=O)N3CCC[C@H]3C(=O)N2[C@@H]1c1ccc(O)cc1,0.543 (inactive),0.906,-1.37,1.66 (inactive),0.959 (inactive),1.08 (inactive)
Cc1ccc(S[C@]2(C(=O)NC(C)C)CC(=O)N(Cc3cc(C(F)(F)F)cc(C(F)(F)F)c3)[C@@H]2c2ccc(CO)cc2)cc1,0.706 (inactive),0.49,-0.938,-2.62 (inactive),0.0619 (inactive),0.116 (inactive)
CC(C)=C1C(=O)C(c2ccccc2)=C2CN3C(=O)N(CCc4ccccc4)C(=O)[C@]3(Cc3ccc(C(F)(F)F)cc3)[C@H]21,1.05 (inactive),-0.498,-0.503,-1.59 (inactive),0.551 (inactive),0.465 (inactive)
COCCOC(=O)N1C(=O)[C@@]2(c3cc(C#CC4(O)CCCCCC4)ccc31)[C@H](C(=O)N1CCc3cc(OC)c(OC)cc3C1)[C@H]1C(=O)O[C@H](c3ccccc3)[C@H](c3ccccc3)N1[C@@H]2c1ccc(OCCO)cc1,0.402 (inactive),0.62,-2.25,2.15 (inactive),-0.149 (inactive),-0.247 (inactive)
COc1cc(OC)c(C(O)C2C=CC3C(=O)N(Cc4ccccc4)C(=O)C3N2n2cnnc2)cc1Br (stereo not drawn),0.236 (inactive),0.0481,-0.976,0.767 (inactive),0.0176 (inactive),0.301 (inactive)
CCCN1C(=O)[C@@]2(Cc3ccccc31)N=C(c1ccc(OCCCO)cc1)O[C@H]2c1ccccc1,0.468 (inactive),0.828,-1.65,-6.04 (inactive),-0.0494 (inactive),0.365 (inactive)
C=C[C@@H](CO)N(Cc1ccc(OC)cc1)S(=O)(=O)c1ccc(Br)cc1,-0.798 (inactive),-0.315,-0.0153,-3.98 (inactive),-0.289 (inactive),-0.157 (inactive)
COc1ccc(C#Cc2ccc3c(c2)[C@]2(C(=O)N3)[C@H](c3ccc(OCCO)cc3)N3[C@H](c4ccccc4)[C@H](c4ccccc4)OC(=O)[C@H]3[C@@H]2C(=O)NC[C@H](O)c2ccccc2)cc1,0.47 (inactive),0.691,-1.78,-1.01 (inactive),-0.387 (inactive),-0.263 (inactive)
CC(c1ccccc1)C(O)C1C=CC2C(=O)N(C)C(=O)C2N1Nc1ccccc1 (stereo not drawn),0.255 (inactive),0.726,0.139,-3.9 (inactive),0.378 (inactive),-0.484 (inactive)
O=C1C2C=CC(C(O)C3CC=CCC3)N(Nc3ccccc3)C2C(=O)N1c1ccccc1 (stereo not drawn),0.767 (inactive),0.748,-0.653,-3.25 (inactive),0.639 (inactive),0.201 (inactive)
COC(=O)C1=CC(CCCO)=CC(c2cccs2)N(C)C=C1C(=O)OC (stereo not drawn),0.0334 (inactive),0.819,-0.389,-7.53 (inactive),0.176 (inactive),0.219 (inactive)
COCCCNC(=O)[C@@H]1c2ccccc2C(=O)N(C(C)C)[C@H]1c1ccc(CO)cc1,0.147 (inactive),-0.0343,-0.324,-1.03 (inactive),-0.244 (inactive),-0.504 (inactive)
COc1ccc(C#Cc2ccc3c(c2)[C@]2(C(=O)N3)[C@H](c3ccc(O)cc3)N3[C@H](c4ccccc4)[C@H](c4ccccc4)OC(=O)[C@H]3[C@@H]2C(=O)Nc2nc3ccccc3s2)cc1,-0.52 (inactive),0.77,-1.31,-0.76 (inactive),0.372 (inactive),0.669 (inactive)
